Assay outcomes (PubChem BioAssay)
A selection: hits, their analogues and other compounds. The true share with any hit is near 19%.
Pf growth 96h = Primary qHTS for delayed death inhibitors of the malarial parasite plastid, 96 hour incubation; P. falciparum luciferase reporter growth, 96 h; Potency, µM (doses to about 28.7 µM), inactives show top-dose activity change, negative = inhibition, usual class: inhibitors; 320,000 tested, 6.9% active; AID 504834, 2011; note: potency is the fitted concentration of half-maximal effect; % is set by controls: 0 for no effect and ±100 for the full control effect
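Erythrocytes infected with luciferase-expressing P. falciparum were dispensed at 2% hematocrit and 0.05% parasitemia (final), then incubated with compounds 96 hours at 37 C in 5% CO2. Luminescence after detection reagent addition reported growth.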
Marburg entry inh = qHTS for inhibitors of binding or entry into cells for Marburg Virus | 300,000 tested, 1.8% active | Potency, µM (series often up to 37.8 µM), without a hit: top-dose activity change, negative = inhibition, hits mostly inhibitors | AID 540276, 2011 | Marburg virus pseudotyped entry inhibition, cell reporter; calls by dose curve; tested in HEK293 cells; note: potency is the fitted concentration of half-maximal effect; % is set by controls: 0 for no effect and ±100 for the full control effect
Cycloheximide cs = Cycloheximide Counterscreen for Small Molecule Inhibitors of Shiga Toxin; max response, %; cell reporter, cycloheximide protein synthesis inhibition counterscreen; 300,000 tested, 12% active; in the data active = max response mostly above about 13%, no sharp cut-off; inactive = mostly below about 14%; note: read at 38.3 µM for the half of the compounds with a filed dose; 0% is about no effect
LASV entry inh = qHTS for Inhibitors of binding or entry into cells for Lassa Virus. Lassa virus pseudotype entry inhibition, cell reporter. Potency, µM (titrated, usually from 37.9 µM), for inactives: at the highest dose activity change, negative = inhibition, hits mostly inhibitors. 300,000 tested, 1.2% active; calls by dose curve; tested in HEK293 cells; note: potency is the fitted concentration of half-maximal effect; % is set by controls: 0 for no effect and ±100 for the full control effect; nearly all actives have a fitted effect of over 50% in size
Pf growth 48h = Primary qHTS for delayed death inhibitors of the malarial parasite plastid, 48 hour incubation; P. falciparum luciferase growth in erythrocytes, 48 h; Potency, µM (series often up to 28.7 µM), for inactives: at the top dose activity change, negative = inhibition, usual class: inhibitors; 310,000 tested, 5.9% active; AID 504832, 2011; note: potency is the fitted concentration of half-maximal effect; % is set by controls: 0 for no effect and ±100 for the full control effect
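A one-generation exposure of luciferase-tagged malaria parasites in RPMI 1640/Albumax erythrocyte culture, 37 C and 5% CO2. Inhibition is inferred from decreased luminescence after adding detection reagent.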
Shiga inhibitor = A qHTS for Small Molecule Inhibitors of Shiga Toxin; inhibition, % at 38.7 µM; 290,000 tested, 9.2% active; Vero cells, Shiga toxin protein synthesis inhibition reporter; in the data active = inhibition mostly above about 28%, no sharp cut-off; inactive = mostly below about 43%; note: 0% is about no effect
Numbers without * were called inactive; ? = inconclusive; · = no result shown; ! = not active in a repeat; [ ] = dose if it differs, or a comment. Unless noted, calls come from the whole dose curve; as a rule, active = well fitted inhibition curve with a large enough effect; inconclusive = small, poorly fitted or top-dose-only effect, or another doubt; inactive = no such curve, though single readings can be large or run the other way.

SMILES | Pf growth 96h | Marburg entry inh | Cycloheximide cs | LASV entry inh | Pf growth 48h | Shiga inhibitor
O=C(NC(=S)NCCc1ccccc1)C1CCCCC1 | -1% | ? | 34* | ? | -22% | 55*
CC(C)(C)c1ccc(Cn2nc(CC(=O)O)c3ccccc3c2=O)cc1 | -15% | -18%[14.2 µM] | -4 | 11% | -18% | -16
COc1ccc(-c2nnc3cccc(Cl)n23)c(OC)c1 | 15% | ? | 10* | 5% | 16% | 43*
CC1(C)Oc2ccc(NC(=O)C3COc4ccccc4O3)cc2O1 (centres undefined) | 12% | ? | 35* | ? | 33% | 72
CCn1ncc(Br)c1C(=O)Nc1ncc(C)s1 | 138% | 0% | 27 | 5% | 37% | 69*
O=C(COC(=O)c1c2c(nc3ccccc13)CCN(Cc1ccccc1)C2)Nc1c(F)cccc1F | 10µM* | ? | 0 | ? | 0% | 17
Cc1cc(OCC(=O)Nc2ncn[nH]2)ccc1Cl | 1.9µM* | ? | · | ? | 88% | ·
Cc1cc(Cl)c2oc(C(=O)N3CCN(C(=O)c4ccco4)CC3)c(C)c2c1 | 6% | · | 38* | · | ? | 65*
C[C@@H]1C[C@H]2[C@@H]3CCC4=CC(=O)C=C[C@]4(C)[C@@]3(Cl)[C@@H](O)C[C@]2(C)[C@@]1(OC(=O)c1ccco1)C(=O)CCl | 2.1µM* | · | · | · | 1.9µM* | ·
Cc1ccc(C)c(NC(=S)Nc2cccc3cnccc23)c1 | 9.3µM* | ? | 1 | 1%[46.1 µM] | ? | -11
COc1ccc(CNC(=O)COC(=O)CCOc2ccc(C)cc2)cc1 | 25% | 20% | · | 3% | ? | ·
CCN(CC)CCNS(=O)(=O)c1ccc2[nH]cc(C(=O)O)c(=O)c2c1 | 16% | 17% | -1 | -1% | 12% | -5
N#C/C(=C\c1ccc(OC(F)F)cc1)C(=O)N1CCCCC1 | 2% | · | 27* | · | -9% | 46*
COc1ccc(OC)c(C(=O)NC(CC(N)=O)c2ccc(N3CCN(c4ccccc4)CC3)c([N+](=O)[O-])c2)c1 (centres undefined) | -32% | · | -2 | · | 16% | -5
O=c1c2ccccc2ncn1-c1ccc(Cl)cc1 | 123% | -6% | 29* | ? | 108% | 42*!
CCN(CC(=O)NCc1cccs1)C(=O)c1ccccc1Cl | -15% | 3% | -11 | 20% | 3% | 12
CCC(=O)N1CCN(c2ccc(NC(=O)c3ccc4ccccc4c3)cc2)CC1 | ? | 17%[46.1 µM] | 8 | 27%[46.1 µM] | -19% | 21
CCOC(=O)C1CCN(C(=O)c2cc(COc3ccc(OC)c4ccccc34)on2)CC1 | 2% | · | 43* | · | 12% | 82*
O=C(COc1ccccc1)Nc1ccc(Cl)c(-c2nc3ncccc3o2)c1 | -20% | -2%[46.1 µM] | 2 | -10% | 28% | 11
Cc1cc(N2CCCC2)nc(SCC(=O)c2ccccc2)n1 | 9% | 3% | 6 | 20% | 43% | -20
COc1cc(OC)cc(C(=O)Nc2nnc(SCC(=O)NCc3ccco3)s2)c1 | -24% | 4%[46.1 µM] | 34* | ? | 17% | 97
CN(C)c1ccc(C(O)Cc2nc3ccccc3n2C)cc1 (centres undefined) | 9% | · | 25* | · | 16% | 63*
COc1ccc(S(=O)(=O)N2CCC(NC(=O)c3ccccc3)CC2)cc1 | 3% | · | 10 | · | 13% | -4
CCN(CCn1cccn1)C(=O)CCc1nnc(-c2ccccc2)o1 | ? | · | 37* | · | ? | 57*
O=c1[nH]c(=O)n(Cc2ccccc2)c2c1C(C(F)(F)F)(C(F)(F)F)N=C(c1ccco1)N2 | ? | -6% | -1 | 15% | ? | -14
SMILES | Pf growth 96h | Marburg entry inh | Cycloheximide cs | LASV entry inh | Pf growth 48h | Shiga inhibitor
CCC(=O)Nc1c(C(=O)N2CCN(c3ccccn3)CC2)cnn1-c1ccc(Cl)cc1 | -3% | -2% | -5 | 0% | -3% | -14
O=C(CSC1=NC(=O)C(c2ccccc2)C(=O)N1)Nc1ccccc1Cl (centres undefined) | · | 11%[46.1 µM] | 6 | 15% | 8% | -16
N#C/C(=C\c1ccc(O)cc1)c1nc2ccccc2o1 | 37% | ? | 37* | ? | -11% | 117*
COc1cc(/C=N/Nc2ccc(F)cc2F)cc(OC)c1O | ? | -1% | 13 | -3% | -1% | -27
CC(=O)c1c(C)[nH]c(C(=O)CSc2nnc(-c3ccc(Cl)cc3)n2CC2CCCO2)c1C (centres undefined) | 5.9µM* | ? | 10 | -8% | · | -14
CCCCN(C(=O)CSc1nn(-c2ccc(F)cc2)c(=S)s1)c1c(N)n(CCCC)c(=O)[nH]c1=O | 13µM* | ? | · | -18% | ? | ·
CC(C)=NNc1nc(-c2ccc([N+](=O)[O-])cc2)cs1 | -12% | 17% | 22* | -16% | -20% | 18*
O=C(Nc1ccc(OC(F)F)cc1)c1ccccn1 | -27% | 9%[46.1 µM] | 8 | 18% | 16% | 16
CCC[C@H]1COCCS(=O)(=O)N1Cc1ccccc1F | ? | · | -3 | · | 26% | -4
OCCC1CN(Cc2cnc(-c3ccccc3)s2)CCN1Cc1ccccc1 (centres undefined) | 12µM* | ? | -1 | ? | -22% | 8
Cc1c(C)n(C)c2ccc(C(=O)NCCCN3CCOCC3)cc12 | ? | -11%[46.1 µM] | 3 | 4%[46.1 µM] | 5% | -9
COc1ccc(/C=C/C(=O)NCCOc2ccccc2OC)cc1 | ? | ? | -2 | 10% | -8% | 12
CCC(=O)O[C@@H]1CC(=O)O[C@H](C)CC=CC=C[C@@H](O)[C@H](C)C[C@H](CC=O)[C@H](O[C@H]2O[C@H](C)[C@@H](O[C@H]3C[C@@](C)(O)[C@@H](OC(=O)CC)[C@H](C)O3)[C@H](N(C)C)[C@H]2O)[C@H]1OC | 0.83µM* | · | -7 | · | ? | -7
COc1ccc(CCNC(=O)CSc2nnc(-c3ccc(F)cc3)c3ccccc23)cc1OC | 5.2µM* | ? | -2 | -10% | 9.3µM* | -4
CCn1c(C)c(C)c2cc(C(=O)NCc3ccc(OC)cc3OC)ccc21 | · | · | · | 5%[46.1 µM] | · | ·
COC(C(=O)Nc1ccc(Cl)cc1C)c1ccccc1 (centres undefined) | 296% | ? | -2 | -3% | -11% | -33
COc1ccccc1Nc1nnc(SCc2cc(=O)n3cc(C)ccc3n2)s1 | ? | -17% | 2 | ? | -17% | -9
Cn1cc(CN2CCCC(C(=O)Nc3cccc(-c4cc5ccccc5[nH]4)c3)C2)cn1 (centres undefined) | 81% | ? | -1 | ? | ? | -11
CN(C)c1ccc(N=Cc2nc(-c3ccccc3)oc2OC(=O)c2ccccc2)cc1 | 157% | ? | 34* | ? | 166% | 34*
C=CCn1c(SCc2nc3c(c(=O)[nH]c(=O)n3CCCC)n2CCC)nnc1-c1ccccc1 | · | -7% | -2 | ? | 8.3µM* | 4
CS(=O)(=O)c1ccc(NC(=O)c2cccc(S(=O)(=O)N3CCN(Cc4ccccc4)CC3)c2)cc1 | 9.3µM* | ? | -3 | ? | ? | -8
CCOC(=O)c1oc2ccc(Br)cc2c1COC(=O)C1=COCCO1 | 3% | -11%[46.1 µM] | · | 8% | 35% | ·
N#Cc1cccc(C(=O)OCc2cccc(S(=O)(=O)N3CCOCC3)c2)c1 | 16% | 4% | · | -2% | ? | ·
O=C(O)c1ccccc1-c1cc2ccccc2[nH]1 | · | 5% | · | 16% | · | ·
CCOc1ccc(NC(=O)CSc2oc(-c3cccs3)nc2S(=O)(=O)c2ccc(Cl)cc2)cc1 | · | 0%[46.1 µM] | · | -1%[46.1 µM] | · | ·
CC(=O)Nc1ccc2nc(SCC(=O)O)sc2c1 | · | 16% | -1 | 0% | 22% | -4
